Source: PubChem BioAssay (Broad Institute)
aSyn 5UTR act – Activators via SNCA 5'UTR binding, MLPCN | alpha-synuclein 5'UTR reporter, activators screen | activity score, % (tested at 7.5 µM), hits read low | 7.1% of 300,000 active | AID 1814, 2009; in the data active means activity score below about -60%
Hits are given with their value; . = inactive. Not all results are given here.

SMILES	aSyn 5UTR act
Nc1c(C(=O)N2CCCC2)sc2nc(-c3ccccc3)ccc12	-190
O=C(Nc1ccc(NC(=O)c2cccs2)c(Cl)c1)c1cccs1	-118
Cc1cccc(N=C2NN=C(c3c(C)[nH]c4ccccc34)CS2)c1	-90.3
CSc1ccc(/C=N/n2c(C)cc(C)cc2=O)cc1	-127
COCC(C)n1c(SCc2cc(=O)n3cc(C)ccc3n2)nc2ccccc2c1=O (stereo unspecified)	.
COc1ccccc1NC(=O)c1cc2ccccc2o1	-92
O=C(Cc1ccc([N+](=O)[O-])cc1)N/N=C/c1ccc([N+](=O)[O-])o1	.
CC(C)=C(NC(=O)c1ccccc1)C(=O)N/N=C/c1ccc(O)cc1	-127.8
O=C(Nc1ccc(OC(F)(F)F)cc1)c1ccc2nccnc2c1	-112
CCOC(=O)c1csc(NC(=O)C2=COCCO2)n1	-86.7
O=S(=O)(c1ccc(NC(=S)NCc2cccnc2)cc1)N1CCCCC1	.
Cc1ccccc1C(=O)N1CCN(c2ccc(NC(=O)c3ccc4c(c3)OCO4)cc2)CC1	.
CC(C)c1ccc(OCc2ccc(C(=O)O)o2)cc1	-94.0
COc1ccc(C(=O)/C(C#N)=N/Nc2ccc([N+](=O)[O-])cc2)cc1	.
C=CCN(C(=O)CCc1ccccc1OC)c1nc(-c2ccc(S(C)(=O)=O)cc2)cs1	.
CCOc1cccc(C(=O)Nc2ccc(N3CCCC3)cc2)c1	-66
COc1ccc(C(=O)/C=C/Nc2cccc(O)c2)cc1	-94
Cc1ccc2nc(COc3ccc(Cl)cc3)cc(=O)n2c1	-109
Cc1cc(C)c2sc(NC(=O)c3ccc([N+](=O)[O-])o3)nc2c1	-110.4
COc1ccc(-c2cc(-c3ccc(OC)cc3)[nH]n2)cc1	-155.1
C=C(C)CSc1nc2nc(C)c(Br)cc2[nH]1	-73
Cc1cccc(/C(N)=N/OC(=O)Cc2ccccc2)c1	-142.4
CCc1ccc(NC(=O)CCC(=O)Nc2nnc(C(F)(F)F)s2)cc1	-73
Cc1c(O)c(=O)ccn1Cc1ccccc1	.
Fc1cc(Br)ccc1NC(=S)NCCc1ccccc1	-119
SMILES	aSyn 5UTR act
CCCn1c(C)cc(C(=O)CSc2nc3ccccc3c(=O)n2Cc2ccco2)c1C	-219
C/C(=N\NC(=O)c1c(Cl)cnn1C)c1cccc(NC(=O)c2ccc(C)cc2)c1	-72
O=C(Sc1cccc2cccnc12)c1ccccc1Br	-241.6
Oc1ccc(-c2nc3ccc4ccccc4c3c3c2CCC3)cc1O	-151
CC(C)(C)c1ccc(C(O)CCCN2CCC(C(O)(c3ccccc3)c3ccccc3)CC2)cc1 (stereo unspecified)	.
Oc1ccc(/C=N/Nc2ccc3ccccc3c2)c(O)c1	-134.5
Brc1ccc(-c2nc3ccccc3s2)s1	-115
COc1ccc(OCc2cc(C(=O)O)c(C)o2)cc1	-92.8
C/C(=N\NC(=O)c1ccc(O)cc1)c1cccc(NC(=O)c2ccc(Cl)cc2)c1	-161
COc1ccc(N=C/C=C2\C=C(c3ccccc3)OC(C)(C)O2)cc1	-135
COc1cccc(C(=O)N=c2sc3cc(S(C)(=O)=O)ccc3n2C)c1	-127
O=C(N/N=C/c1cccs1)c1cc(-c2cccc3ccccc23)n[nH]1	-104.0
Fc1cccc2sc(Nc3nnc(-c4ccco4)o3)nc12	-109.1
COc1ccc(OC)c(-c2cc(C(=O)Nc3c(C)nn(Cc4ccc(Cl)cc4)c3C)no2)c1	.
Cc1ccc(-c2cc(C(=O)NC3=NCCS3)c3ccccc3n2)cc1C	-167.5
COc1cccc(C(=O)/C=C/Nc2cc(C)ccc2O)c1	-261
O=C(NC(=S)Nc1ccc(CN2CCOCC2)cc1)c1ccc2c(c1)OCCO2	-116
CN(CCCC1CCCC1)C(=O)CCc1nnc(-c2ccccc2)o1	-139
Cc1ccccc1OCCCn1c(=O)sc2ccccc21	-130
O=c1c2ccccc2oc2ccc(Oc3ccccc3)cc12	-122.5
O=C(Nc1nc2ccsc2c(=O)s1)c1ccc(F)cc1	-158
Cn1nc(C(=O)Nc2nc3ccccc3[nH]2)ccc1=O	-94.2
Cc1ccc(CSCC(=O)Nc2ccccc2C(=O)O)cc1	-93.8
O=C(Nc1ccc2c(c1)COC2=O)c1ccc(Cl)c(Cl)c1	-143
Cc1ccc(Nc2nc(NCc3ccco3)c3ccccc3n2)cc1	-138.9
SMILES	aSyn 5UTR act
Cc1cc(Cl)c2oc(C(=O)N3CCN(c4cccc(C)n4)CC3)c(C)c2c1	-126.6
COc1ccc(-c2noc(Cc3ccccc3OC)n2)cc1	-64
O=C(O)c1ccc(-c2nc(-c3ccccc3Cl)cs2)cc1	-118
O=C(Nc1ccc(CN2CCOCC2)cc1)c1ccco1	-69
COc1ccc(-c2nnc(SC(C)C(=O)Nc3cccc(Cl)c3)o2)cc1 (stereo unspecified)	-160
COc1ccc(/C=N\NC(=O)c2c(C)nc3ccc(Br)cn23)cc1	.
CCc1ccc(NC(=O)c2onc(C)c2Cl)cc1	-182
C=C(C)CN(CC)C(=O)CCc1nnc(CCCc2ccccc2)o1	-150
O=C(Nc1cccc(C(F)(F)F)c1)Oc1ccc(Cl)c2cccnc12	.
CCOC(=O)C1=C(Cc2ccc(C)cc2)C(=O)c2ccccc2C1=O	-65
CC1(C)N=C(N)N=C(N)N1c1ccccc1	.
CC(C)OC(=O)/C(C#N)=C/c1c[nH]c2ccccc12	-79.9
CC(C)CNC(=S)NC1CC2CCCC(C1)N2C1CCCCC1 (stereo unspecified)	-107
CC(C)Sc1nnc(NC(=O)c2ccc3c(c2)OCO3)s1	-118
O=C(Nc1cc(-c2nc3ccccc3s2)ccc1Cl)c1ccc2c(c1)OCO2	-70
CCOC(=O)c1cccc(S(=O)(=O)N(CCO)Cc2cc3cc(OC)c(OC)cc3[nH]c2=O)c1	-72
COc1ccc(Cc2nc(-c3ccccc3)no2)cc1	-175.7
COC(=O)c1sc(NC(=S)NC(=O)c2ccccc2C)nc1C	-92.7
O=C(NC(=S)Nc1cccc2cccnc12)c1cccs1	-63.4
COc1ccc(C2CC2/C(=N/O)c2ccccn2)cc1 (stereo unspecified)	-86
CCc1ccn2cc(-c3cc(-c4ccccc4)no3)nc2c1	.
Cn1cnnc1SCC(=O)Nc1ccc2nc(SCc3ccccc3F)sc2c1	-163.2
Cc1cccc(C(=O)NC2=NCCS2)c1	-56.3
Nc1ccc(OCCc2ccccc2)cc1	-76
Cc1nnc(NC(=O)c2csc3c2CCCC3)s1	-99
SMILES	aSyn 5UTR act
Nc1ccccc1SC1CC(=O)N(c2ccc3c(c2)OCCO3)C1=O (stereo unspecified)	-78.1
O=C(CSc1ncccc1-c1nc2ccccc2[nH]1)N1CCc2ccccc21	-117
Cc1cccc(NC(=O)/C=C/c2ccc(Cl)cc2)n1	-158
CCC(=O)n1nc(-c2ccc(Cl)cc2)nc1SC	-104
CN(C)c1ccc(/C=N/N2CCN(c3ccccn3)CC2)cc1	-126
C/C(=N\NC(=O)c1c(Br)cnn1C)c1ccc(NC(=O)c2ccc(F)cc2)cc1	-108
Cc1cc(C(=O)N/N=C/c2cc(Br)cc(Br)c2OC(=O)c2cccc(F)c2)n[nH]1	.
O=C(/C=C/c1ccccc1)Nc1scc(-c2ccccc2)c1C(=O)O	-84
Cc1ccc2nc(Cc3ccc(N)cc3)oc2c1	-108
O=S(=O)(c1ccc(Cl)cc1)c1snnc1-c1ccccc1	.
Cc1[nH]c2ccccc2c1N=Nc1ccccc1C(=O)O	-70
CC(C)C(=O)NC(c1ccco1)c1ccc2cccnc2c1O (stereo unspecified)	.
CCOc1cc(C(C(=O)NCC2CCCO2)N(C(=O)Cn2nnc3ccccc32)c2ccc(C(C)=O)cc2)ccc1O (stereo unspecified)	-67.5
